Assay outcomes deposited in PubChem by National Center for Advancing Translational Sciences (NCATS).
ALOX15 inhib: inhibitors of human 15-lipoxygenase (ALOX15); P16050; purified 15hLO-1, xylenol orange hydroperoxide absorbance; Potency, µM (titrated, usually from 57.1 µM), hits mostly inhibitors; 74,000 tested, 1.4% active; AID 887; note: nearly all actives have a fitted effect of over 55% in size
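Hydroperoxide formed from arachidonic acid (50 uM) by purified human 15hLO-1 (40 nM) oxidizes ferrous iron, and the ferric-xylenol orange complex is read at 573 versus 405 nm. Compounds were preincubated 15 min; reaction ran 6 min at room temperature.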
Casp7 inh: caspase-7 (human) inhibition, allosteric or competitive | P55210 | recombinant caspase-7, Ac-DEVD-AFC fluorescence rate | Potency, µM (top dose mostly 57.5 µM), most hits filed as inhibitors | 75,000 tested, 0.02% active | AID 889; active = well fitted inhibition curve with a large enough effect in the main read-out, with a control signal flat, not every such curve was filed as active; inconclusive = small, poorly fitted or top-dose-only effect, or a change in a side signal
Caspase-1 inhib: caspase-1 (human) inhibition, allosteric or competitive | Caspase-1 enzyme, Ac-WEHD-AFC fluorogenic rate | P29466 | 75,000 tested, 0.03% active | AID 900 | Potency, µM (highest dose often 57.5 µM), most hits filed as inhibitors
TSHR ag: TSH receptor (human) agonism; HEK293-CNG-TSHR cells (CNG channel as cAMP sensor), membrane potential dye, cAMP; Potency, µM (doses to about 57.1 µM), most hits filed as activators; 73,000 tested, 0.48% active; active = well fitted activation curve with a large enough effect in the main read-out, with a control signal flat, not every such curve was filed as active; inconclusive = small, poorly fitted or top-dose-only effect, or a change in a side signal; inactive = no such curve, though single readings can be large or run the other way; reference of the percent scale not stated here;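 note: the control signal comes from parental cells without the receptor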
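cAMP rise detected as CNG-channel membrane depolarization by fluorescent dye (emission 590 nm), 30 min after compound, following 60 min dye loading containing 100 uM RO 20-1724 at room temperature. Cells: TSHR/CNG HEK 293, with parental CNG HEK 293 as control.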
HEK293 cAMP ctrl: counter-screen for TSHR agonists: cAMP increase in parental HEK293 | parental HEK293 CNG cAMP sensor, membrane potential fluorescence | Potency, µM (doses to about 57.1 µM), most hits filed as activators | 73,000 tested, 2.5% active | AID 938; note: nearly all actives have a fitted effect of over 55% in size
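Counterscreen for endogenous-receptor signalling: CNG-channel HEK 293 cells report cAMP rise by membrane depolarization. After 60 min dye equilibration with 100 uM RO 20-1724, compounds incubated 30 min before bottom-read fluorescence at 590 nm.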
ERK AVP block: blocks ERK signaling stimulated by vasopressin | HEK293-V1b, vasopressin-stimulated pERK AlphaScreen | Potency, µM (series often up to 57.5 µM), most hits filed as inhibitors | 72,000 tested, 0.99% active | AID 995; note: nearly all actives have a fitted effect of over 55% in size
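qHTS, compounds titrated on V1b-expressing HEK293 cells. Preincubation 30 min at 37C, vasopressin 25 nM for 5 min, lysis 10 min, bead incubation 5 hr at room temperature.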
Large screens that a line does not name were inactive; ! = not active in a repeat. Rows were chosen to be rich in hits. Some 4.8% of all compounds tested hit in one or more screens of this group. Unless noted, calls come from the whole dose curve; as a rule, active = well fitted curve in the direction sought with a large enough effect; inconclusive = small, poorly fitted or top-dose-only effect, or another doubt; inactive = no such curve, though single readings can be large; an effect the other way counts as inactive or inconclusive.

O=C1CC(N2CCN(c3ccc(S(=O)(=O)N4CCCC4)cc3)CC2)C(=O)N1c1ccc(F)cc1 (stereo not given)	none
O=C(/C=C\c1ccc(O)c(O)c1)OCCc1ccccc1	ALOX15 inhib 0.794µM, TSHR ag inconclusive, HEK293 cAMP ctrl inconclusive, ERK AVP block inconclusive
O=c1cc(-c2cccc(O)c2O)oc2ccccc12	ALOX15 inhib inconclusive
N#CC(c1nc2ccccc2nc1N1CCCC1)S(=O)(=O)c1cccs1 (stereo not given)	ALOX15 inhib 10µM, Casp7 inh inconclusive, ERK AVP block inconclusive (no result: Caspase-1 inhib)
COc1ccc(-c2nc(CSCC(=O)NCc3ccc4c(c3)OCO4)c(C)o2)cc1OC	ERK AVP block 31.6µM
COc1ccccc1-c1cc(=O)c2cc(O)ccc2o1	TSHR ag inconclusive, HEK293 cAMP ctrl 40µM
O=C(Nc1ccccc1)N1CCCC2(CCN(C(=O)c3ccco3)CC2)C1	none
N#C/C(=C\c1ccc[nH]1)Sc1nc2ccccc2s1	ALOX15 inhib 15.8µM, ERK AVP block inconclusive
Cc1ccc(C)c(Cn2nnc3c(=O)[nH]c(C4CCCN(C(=O)C5CCCCC5)C4)nc32)c1 (stereo not given)	TSHR ag inconclusive, HEK293 cAMP ctrl 20µM
COC(=O)c1ccc(-c2nc(O)c3cnccn23)cc1	none
CSc1cccc(NC(=O)CN(c2cc(C)ccc2C)S(C)(=O)=O)c1	none
Cc1ccc2[nH]c(=O)c(CN(Cc3nnnn3C3CCCC3)C3CCCCC3)cc2c1	none (no result: TSHR ag)
CC(C)C1CCC(C(=O)NC(Cc2ccccc2)C(=O)O)CC1 (stereo not given)	none (no result: TSHR ag, HEK293 cAMP ctrl)
S=C(S)O[C@@H]1C[C@@H]2C[C@H]1[C@@H]1CCC[C@H]21	ALOX15 inhib 25.1µM!, TSHR ag inconclusive, HEK293 cAMP ctrl inconclusive
Cc1ccc(S(=O)(=O)N(Cc2nccn2C)C(C)C)cc1	TSHR ag 25.1µM
COc1ccccc1CCn1c(=O)c(-c2cccc(F)c2)nc2cncnc21	ALOX15 inhib inconclusive, TSHR ag inconclusive, HEK293 cAMP ctrl inconclusive
O=C(O)CCCCCC[C@@H]1C(=O)NC(=O)N1CC[C@@H](O)C1CCCCC1	TSHR ag inconclusive, HEK293 cAMP ctrl 2µM (no result: ALOX15 inhib, Casp7 inh, Caspase-1 inhib, ERK AVP block)
N#CCc1nc(CSc2nc3ccccc3s2)cs1	none
N#CC1=C(N)C2=C(N3CCCCC3)CCCC2C1(C#N)C#N (stereo not given)	ALOX15 inhib 12.6µM, Casp7 inh inconclusive (no result: Caspase-1 inhib)
Cc1ccc(S(=O)(=O)N(CC(=O)N2CCC(C(N)=O)CC2)Cc2ccc(F)cc2)cc1	none
CC(C)OC(=O)c1cn(-c2ccccc2)nc1-c1ccco1	ALOX15 inhib 20µM, TSHR ag 25.1µM
Cc1nc2cnc(OCc3ccccc3)nc2n(CCc2ccccc2)c1=O	TSHR ag inconclusive, HEK293 cAMP ctrl 10µM
CN(C)c1ncc2ncc(=O)n(Cc3ccc(F)cc3)c2n1	Casp7 inh inconclusive, TSHR ag inconclusive, HEK293 cAMP ctrl inconclusive (no result: Caspase-1 inhib)
CCn1c(SCc2ccc(C(=O)OC)o2)nc2sc3c(c2c1=O)CCCC3	TSHR ag inconclusive, HEK293 cAMP ctrl inconclusive
CCN(CC)CCCn1c(-c2ccccc2)nc2c(N(CCOC)CCOC)nc(C)nc21	TSHR ag inconclusive, HEK293 cAMP ctrl inconclusive
COCCn1c(=O)c(CCc2ccccc2)nc2cnc(Oc3ccc(OC)cc3)nc21	TSHR ag inconclusive, HEK293 cAMP ctrl inconclusive
CCOC(=O)[C@H](CCc1ccccc1)N[C@@H](C)C(=O)N1[C@H](C(=O)O)C[C@H]2CCCC[C@@H]21	none (no result: TSHR ag, HEK293 cAMP ctrl)
CCN(CC)[C@@H](C)C(=O)N1c2ccccc2Sc2ccccc21	none (no result: ALOX15 inhib, Casp7 inh, Caspase-1 inhib, TSHR ag, ERK AVP block)
COc1cc(C/C=C/c2ccccc2)c(OC)cc1O	ALOX15 inhib inconclusive (no result: TSHR ag, HEK293 cAMP ctrl)
CCN(CC)c1ccc(C(=S)N2CCN(c3ccccc3)CC2)cc1	ERK AVP block 31.6µM
COc1ccc(C2(C)NC(=O)N(Cc3cc(Cl)cc4c3OCOC4)C2=O)cc1OC (stereo not given)	TSHR ag inconclusive, HEK293 cAMP ctrl 15.8µM
Cc1ccc2cc3cc(C(=O)N(C)C4CCCCC4)oc3nc2c1	none
CC1(C)Cc2cccc(OCC(=O)Nc3ccccc3N3CCOCC3)c2O1	TSHR ag inconclusive, HEK293 cAMP ctrl 20µM
O=C1c2ccccc2NC(c2ccc(Cl)cc2Cl)N1O (stereo not given)	ALOX15 inhib 15.8µM
C[C@@]12CCC(=O)C=C1CC[C@H]1[C@H]3CC[C@](O)(C(=O)CO)[C@]3(C)CC[C@@H]12	none (no result: ALOX15 inhib, Casp7 inh, Caspase-1 inhib, TSHR ag, ERK AVP block)
O=C(C1CCCCC1)N(Cc1nc2sc3c(c2c(=O)[nH]1)CCCC3)Cc1cccs1	TSHR ag inconclusive, HEK293 cAMP ctrl inconclusive
CCN(CC)[C@@H](C)CN1c2ccccc2Sc2ccccc21	ALOX15 inhib 13µM
CSc1nnnc2ccccc12	none
O=C(c1cc2nc(-c3ccco3)cc(C(F)(F)F)n2n1)N1CCCCCC1	ALOX15 inhib inconclusive, Casp7 inh inconclusive (no result: Caspase-1 inhib)
COC(=O)[C@@]1(Cc2ccc(F)cc2)[C@H]2c3cc(C(=O)N4CCCC4)n(Cc4ccccc4)c3C[C@H]2CN1C(=O)c1ccccc1	TSHR ag inconclusive, HEK293 cAMP ctrl inconclusive (no result: ALOX15 inhib)
O=C(CCCn1c(=O)c2sccc2n(Cc2ccc(F)cc2)c1=O)NCc1ccco1	TSHR ag inconclusive, HEK293 cAMP ctrl inconclusive, ERK AVP block inconclusive
O=c1cc(-c2ccccc2O)oc2cc(O)cc(O)c12	ERK AVP block inconclusive
CCc1ccc2[nH]c(=O)c(CN(CCCN3CCOCC3)C(=O)Nc3ccc(F)cc3)cc2c1	ALOX15 inhib 16µM, ERK AVP block inconclusive
CCN1CCC2(CC1)C(C#N)=C(N)Oc1c2sc2nc(C)cc(C)c12	ALOX15 inhib 25.1µM, Casp7 inh inconclusive, Caspase-1 inhib inconclusive, ERK AVP block inconclusive
O=C(NCc1ccc2c(c1)OCO2)C(c1ccco1)N(C(=O)c1csnn1)c1ccccc1 (stereo not given)	TSHR ag 3.16µM
CC(C)C(OC(=O)c1ccco1)C(=O)NCc1ccccc1 (stereo not given)	TSHR ag inconclusive, HEK293 cAMP ctrl 25µM
CCCCCCSC1=C(C#N)C(c2ccc(C)o2)CC(=O)N1 (stereo not given)	ALOX15 inhib 25µM
CC(O)(P(=O)(O)O)P(=O)(O)O	none
CN(C)C(=O)c1ccc(-c2nc(Nc3ccc(F)cc3)c3ccccc3n2)cc1	TSHR ag 31.6µM, ERK AVP block inconclusive
CCOC(=O)c1ccc(NC(=O)CCc2nc(-c3cccc(C)c3)no2)cc1	ERK AVP block 25.1µM
N#CCCCSC1=C(C#N)C(c2ccccc2Cl)CC(=O)N1 (stereo not given)	ALOX15 inhib inconclusive (no result: TSHR ag)
O=C(C1CCCCC1)N1CCCC(c2nc3c(nnn3Cc3ccccc3)c(=O)[nH]2)C1 (stereo not given)	ALOX15 inhib 16µM, TSHR ag inconclusive, HEK293 cAMP ctrl inconclusive
C[C@@]12C[C@@H](O)[C@H]3[C@@H](CCC4=CC(=O)CC[C@]43C)[C@H]1CC[C@H]2C(=O)CO	none
